# Reference: the supplement of paper PMC8728848
# Many of the other results were omitted from the sample, so the strongest signals are more common in it than they were.
# B1: Mermaid3 (Stilbonema majum) (protein)
# chain: MGSSHHHHHHSSGLVPRGSHMAASGWLRSPQGTVVKLYRRSLSWSKADEFCKDVDGRLVVDRTADMHLFLIKNVLKEKKSRVWVGLRRTASHSRTWIWSDGTRQNEGDLDANLWLRDEPNDAAGEEECALFMYSPWEKAWGLNDYLCRGGCRNYQFICEKWIR
# Experiments:
# Assay in all cases: glycan array binding signal (z-score within array); higher = stronger binding
# Settings in all cases: glycan notation: IUPAC condensed, linker removed
# [1] = target: Fuc(a1-2)Gal(b1-4)GlcNAc(b1-3)Gal(b1-4)GlcNAc(b1-2)Man(a1-3)[Fuc(a1-2)Gal(b1-4)GlcNAc(b1-3)Gal(b1-4)GlcNAc(b1-2)Man(a1-6)]Man(b1-4)GlcNAc(b1-4)GlcNAc
# Procedure, shortened: (§1)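 Columns mapping to the same glycan were averaged after glycan names were converted to IUPAC-condensed notation. The data come from 3228 arrays in the Consortium for Functional Glycomics database, limited to those with an available protein sequence. Binding is reported as a within-array Z-score averaged across arrays of one protein sequence and across linkers.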
# [2] = target: Fuc(a1-2)[Gal(a1-3)]Gal(b1-4)GlcNAc
# Procedure, shortened: as §1
# [3] = target: Fuc(a1-2)[Gal(a1-3)]Gal(b1-4)GlcNAc(b1-2)Man
# Procedure, shortened: as §1
# [4] = target: Fuc(a1-2)[Gal(a1-3)]Gal(b1-4)GlcNAc(b1-6)GalNAc
# Procedure, shortened: as §1
# [5] = target: Fuc(a1-2)[Gal(a1-3)]Gal(b1-4)[Fuc(a1-3)]GlcNAc(b1-3)GalNAc
# Procedure, shortened: as §1
# [6] = target: Fuc(a1-2)[GalNAc(a1-3)]Gal(b1-4)GlcNAc(b1-2)Man(a1-3)[Fuc(a1-2)[GalNAc(a1-3)]Gal(b1-4)GlcNAc(b1-2)Man(a1-6)]Man(b1-4)GlcNAc(b1-4)[Fuc(a1-6)]GlcNAc
# Procedure, shortened: as §1
# [7] = target: Fuc(a1-3)[Gal(b1-4)]GlcNAc(b1-3)Gal(b1-4)[Fuc(a1-3)]GlcNAc(b1-3)Gal(b1-4)[Fuc(a1-3)]GlcNAc
# Procedure, shortened: as §1
# [8] = target: Fuc(a1-3)[Gal(b1-4)]GlcNAc6S
# Procedure, shortened: as §1
# [9] = target: Fuc(a1-3)[Gal3S(b1-4)]GlcNAc6S
# Procedure, shortened: as §1
# Fuc(a1-4)GlcNAc = target: Fuc(a1-4)GlcNAc
# Procedure, shortened: as §1
# Gal(a1-3)Gal = target: Gal(a1-3)Gal
# Procedure, shortened: as §1
# Gal(b1-3)GalNAc = target: Gal(b1-3)GalNAc
# Procedure, shortened: as §1
# [10] = target: Gal(b1-3)GlcNAc(b1-2)Man(a1-3)[Gal(b1-3)GlcNAc(b1-2)Man(a1-6)]Man(b1-4)GlcNAc(b1-4)GlcNAc
# Procedure, shortened: as §1
# [11] = target: Gal(b1-3)GlcNAc(b1-3)Gal(b1-4)GlcNAc(b1-3)Gal(b1-4)GlcNAc(b1-2)[Gal(b1-3)GlcNAc(b1-3)Gal(b1-4)GlcNAc(b1-3)Gal(b1-4)GlcNAc(b1-6)]Man(a1-6)[Gal(b1-3)GlcNAc(b1-3)Gal(b1-4)GlcNAc(b1-3)Gal(b1-4)GlcNAc(b1-2)Man(a1-3)]Man(b1-4)GlcNAc(b1-4)[Fuc(a1-6)]GlcNAc
# Procedure, shortened: as §1
# [12] = target: Gal(b1-3)[Fuc(a1-4)]GlcNAc(b1-2)Man
# Procedure, shortened: as §1
# [13] = target: Gal(b1-3)[Fuc(a1-4)]GlcNAc(b1-3)Gal(b1-3)[Fuc(a1-4)]GlcNAc
# Procedure, shortened: as §1
# Gal(b1-4)Gal = target: Gal(b1-4)Gal
# Procedure, shortened: as §1
# [14] = target: Gal(b1-4)GlcNAc(b1-2)[Gal(b1-4)GlcNAc(b1-6)]Man(a1-6)[GlcNAc(b1-4)][Gal(b1-4)GlcNAc(b1-2)[Gal(b1-4)GlcNAc(b1-4)]Man(a1-3)]Man(b1-4)GlcNAc(b1-4)[Fuc(a1-6)]GlcNAc
# Procedure, shortened: as §1
# [15] = target: Gal(b1-4)GlcNAc(b1-3)Gal(b1-4)GlcNAc(b1-2)[Gal(b1-4)GlcNAc(b1-3)Gal(b1-4)GlcNAc(b1-6)]Man(a1-6)[Gal(b1-4)GlcNAc(b1-3)Gal(b1-4)GlcNAc(b1-2)Man(a1-3)]Man(b1-4)GlcNAc(b1-4)GlcNAc
# Procedure, shortened: as §1
# [16] = target: Gal(b1-4)GlcNAc(b1-3)Gal(b1-4)GlcNAc(b1-3)GalNAc
# Procedure, shortened: as §1
# [17] = target: Gal(b1-4)GlcNAc(b1-3)Gal(b1-4)GlcNAc(b1-3)[Gal(b1-4)GlcNAc(b1-3)Gal(b1-4)GlcNAc(b1-6)]GalNAc
# Procedure, shortened: as §1
# [18] = target: Gal(b1-4)GlcNAc(b1-3)Gal(b1-4)[Fuc(a1-3)]GlcNAc(b1-3)Gal(b1-4)[Fuc(a1-3)]GlcNAc
# Procedure, shortened: as §1
# [19] = target: Gal(b1-4)GlcNAc(b1-3)[Gal(b1-4)GlcNAc(b1-6)]Gal(b1-4)GlcNAc
# Procedure, shortened: as §1
# [20] = target: Gal(b1-4)GlcNAc(b1-3)[GlcNAc(b1-6)]Gal(b1-4)GlcNAc
# Procedure, shortened: as §1
# Gal3S(b1-4)Glc6S = target: Gal3S(b1-4)Glc6S
# Procedure, shortened: as §1
# [21] = target: GalNAc(b1-4)GlcNAc(b1-2)Man
# Procedure, shortened: as §1
# GalNAc(b1-4)GlcNAc6S = target: GalNAc(b1-4)GlcNAc6S
# Procedure, shortened: as §1
# GlcA(b1-3)GlcNAc = target: GlcA(b1-3)GlcNAc
# Procedure, shortened: as §1
# [22] = target: GlcNAc(a1-3)Gal(b1-4)GlcNAc
# Procedure, shortened: as §1
# [23] = target: GlcNAc(b1-2)[GlcNAc(b1-6)]Man(a1-6)[GlcNAc(b1-4)][GlcNAc(b1-2)Man(a1-3)]Man(b1-4)GlcNAc(b1-4)GlcNAc
# Procedure, shortened: as §1
# GlcNAc(b1-3)Man = target: GlcNAc(b1-3)Man
# Procedure, shortened: as §1
# Kdn(a2-3)Gal(b1-3)GlcNAc = target: Kdn(a2-3)Gal(b1-3)GlcNAc
# Procedure, shortened: as §1
# [24] = target: Man(a1-2)Man(a1-2)Man(a1-3)Man
# Procedure, shortened: as §1
# [25] = target: Man(a1-2)Man(a1-6)[Man(a1-3)]Man(a1-6)[Man(a1-2)Man(a1-2)Man(a1-3)]Man
# Procedure, shortened: as §1
# Man(a1-3)[Man(a1-6)]Man = target: Man(a1-3)[Man(a1-6)]Man
# Procedure, shortened: as §1
# [26] = target: Man(a1-3)[Man(a1-6)]Man(b1-4)GlcNAc(b1-4)GlcNAc
# Procedure, shortened: as §1
# Man(b1-4)GlcNAc = target: Man(b1-4)GlcNAc
# Procedure, shortened: as §1
# [27] = target: Neu5Ac(a2-3)Gal(b1-3)GalNAc6S
# Procedure, shortened: as §1
# [28] = target: Neu5Ac(a2-3)Gal(b1-3)GlcNAc
# Procedure, shortened: as §1
# Neu5Ac(a2-3)Gal(b1-4)Glc = target: Neu5Ac(a2-3)Gal(b1-4)Glc
# Procedure, shortened: as §1
# [29] = target: Neu5Ac(a2-3)Gal(b1-4)GlcNAc(b1-2)Man
# Procedure, shortened: as §1
# [30] = target: Neu5Ac(a2-3)Gal(b1-4)GlcNAc(b1-3)Gal(b1-4)GlcNAc(b1-3)[Neu5Ac(a2-3)Gal(b1-4)GlcNAc(b1-3)Gal(b1-4)GlcNAc(b1-6)]GalNAc
# Procedure, shortened: as §1
# [31] = target: Neu5Ac(a2-3)Gal(b1-4)GlcNAc(b1-6)[Gal(b1-3)]GalNAc
# Procedure, shortened: as §1
# [32] = target: Neu5Ac(a2-3)Gal(b1-4)[Fuc(a1-3)]GlcNAc(b1-2)Man
# Procedure, shortened: as §1
# [33] = target: Neu5Ac(a2-3)Gal(b1-4)[Fuc(a1-3)]GlcNAc(b1-6)[Neu5Ac(a2-3)Gal(b1-3)]GalNAc
# Procedure, shortened: as §1
# [34] = target: Neu5Ac(a2-3)GalNAc(b1-4)GlcNAc
# Procedure, shortened: as §1
# [35] = target: Neu5Ac(a2-3)[Neu5Ac(a2-6)]GalNAc
# Procedure, shortened: as §1
# [36] = target: Neu5Ac(a2-6)GlcNAc(b1-4)GlcNAc
# Procedure, shortened: as §1
# Neu5Ac(a2-8)Neu5Ac = target: Neu5Ac(a2-8)Neu5Ac
# Procedure, shortened: as §1
# [37] = target: Neu5Ac9Ac(a2-3)Gal(b1-4)GlcNAc
# Procedure, shortened: as §1
# [38] = target: Neu5Gc(a2-8)Neu5Gc(a2-3)Gal(b1-4)GlcNAc
# Procedure, shortened: as §1
binder,measurement,setting,value
B1,glycan array binding signal (z-score),[1],0.368
same,glycan array binding signal (z-score),[2],-0.174
same,glycan array binding signal (z-score),[3],-0.175
same,glycan array binding signal (z-score),[4],-0.383
same,glycan array binding signal (z-score),[5],-0.592
same,glycan array binding signal (z-score),[6],0.166
same,glycan array binding signal (z-score),[7],-0.463
same,glycan array binding signal (z-score),[8],3.67
same,glycan array binding signal (z-score),[9],-0.521
same,glycan array binding signal (z-score),Fuc(a1-4)GlcNAc,1.39
same,glycan array binding signal (z-score),Gal(a1-3)Gal,-0.579
same,glycan array binding signal (z-score),Gal(b1-3)GalNAc,0.892
same,glycan array binding signal (z-score),[10],-0.627
same,glycan array binding signal (z-score),[11],5.6
same,glycan array binding signal (z-score),[12],0.676
same,glycan array binding signal (z-score),[13],-0.634
same,glycan array binding signal (z-score),Gal(b1-4)Gal,6.72
same,glycan array binding signal (z-score),[14],-0.562
same,glycan array binding signal (z-score),[15],3.51
same,glycan array binding signal (z-score),[16],-0.185
same,glycan array binding signal (z-score),[17],-0.118
same,glycan array binding signal (z-score),[18],-0.554
same,glycan array binding signal (z-score),[19],-0.074
same,glycan array binding signal (z-score),[20],4.93
same,glycan array binding signal (z-score),Gal3S(b1-4)Glc6S,-0.077
same,glycan array binding signal (z-score),[21],-0.708
same,glycan array binding signal (z-score),GalNAc(b1-4)GlcNAc6S,3.6
same,glycan array binding signal (z-score),GlcA(b1-3)GlcNAc,1.68
same,glycan array binding signal (z-score),[22],1.05
same,glycan array binding signal (z-score),[23],-0.397
same,glycan array binding signal (z-score),GlcNAc(b1-3)Man,5.11
same,glycan array binding signal (z-score),Kdn(a2-3)Gal(b1-3)GlcNAc,-0.708
same,glycan array binding signal (z-score),[24],-0.704
same,glycan array binding signal (z-score),[25],-0.681
same,glycan array binding signal (z-score),Man(a1-3)[Man(a1-6)]Man,0.678
same,glycan array binding signal (z-score),[26],-0.62
same,glycan array binding signal (z-score),Man(b1-4)GlcNAc,4.76
same,glycan array binding signal (z-score),[27],-0.112
same,glycan array binding signal (z-score),[28],-0.277
same,glycan array binding signal (z-score),Neu5Ac(a2-3)Gal(b1-4)Glc,0.506
same,glycan array binding signal (z-score),[29],4.26
same,glycan array binding signal (z-score),[30],-0.289
same,glycan array binding signal (z-score),[31],4.77
same,glycan array binding signal (z-score),[32],-0.553
same,glycan array binding signal (z-score),[33],-0.153
same,glycan array binding signal (z-score),[34],0.426
same,glycan array binding signal (z-score),[35],4.44
same,glycan array binding signal (z-score),[36],-0.709
same,glycan array binding signal (z-score),Neu5Ac(a2-8)Neu5Ac,-0.57
same,glycan array binding signal (z-score),[37],-0.2
same,glycan array binding signal (z-score),[38],-0.787
